Source: PubChem BioAssay
A selection: hits, their analogues and other compounds. The true share with any hit is near 27%.
CYP2C9 activ: CYP2C9 (human) activation | 96,000 compounds, 1.4% hits | P11712 | activation factor at 5 µM | recombinant CYP2C9, luciferin-H conversion, luminescence; stronger effect = higher value; factor 1 = untreated enzyme, 0 = blocked;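 active means activation factor of 2 or more for CYP2C9 at a 5 µM dose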
CYP2C9 inh: human CYP2C9 inhibition. P11712. CYP2C9 Supersomes, luciferin-H conversion, luminescence. inhibition, % at 5 µM. 96,000 compounds, 20% hits. AID 777;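 active means blocking of liver enzyme CYP2C9 beyond about 50% at 5 µM, limit read from the data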
sEH inhibitor: blocks human soluble epoxide hydrolase activity. P34913. recombinant human sEH enzymatic activity assay. inhibition, % at 2 µM. 91,000 compounds, 0.34% hits; in the data active means inhibition above about 80%
Target sequence (P34913 whole entry, looked up): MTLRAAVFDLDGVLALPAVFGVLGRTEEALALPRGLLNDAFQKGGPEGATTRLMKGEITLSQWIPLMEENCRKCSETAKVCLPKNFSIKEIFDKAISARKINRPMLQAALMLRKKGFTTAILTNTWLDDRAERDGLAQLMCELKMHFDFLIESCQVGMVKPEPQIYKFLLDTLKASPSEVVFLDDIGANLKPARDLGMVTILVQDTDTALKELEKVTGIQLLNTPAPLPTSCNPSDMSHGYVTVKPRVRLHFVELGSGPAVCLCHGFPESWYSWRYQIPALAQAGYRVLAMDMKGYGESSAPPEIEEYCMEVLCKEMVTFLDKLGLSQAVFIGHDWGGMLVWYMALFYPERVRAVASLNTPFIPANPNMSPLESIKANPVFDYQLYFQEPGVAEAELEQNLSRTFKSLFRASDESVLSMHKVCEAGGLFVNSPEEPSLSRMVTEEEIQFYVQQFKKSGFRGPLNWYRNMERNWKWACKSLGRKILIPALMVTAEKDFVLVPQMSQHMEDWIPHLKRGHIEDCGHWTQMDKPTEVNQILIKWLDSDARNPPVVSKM
CYP2C19 act: increases human CYP2C19 enzyme activity | recombinant CYP2C19, luciferin-H EGE luminescence; stronger effect = higher value; 0 = fully inhibited enzyme, 1 = untreated enzyme | activation factor at 5 µM | 96,000 tested, under 10 active | AID 1025;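 active means activation factor of at least 2 at 5 µM in the primary screen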
sEH activator: activators of human soluble epoxide hydrolase; P34913; purified human sEH enzymatic activity, activator screen; activation, % at 2 µM; 91,000 compounds, 0.04% hits; AID 717; in the data active means activation above about 37%
CYP2C19 inh: blocks human cytochrome P450 2C19; P33261; CYP2C19 Supersomes, luciferin-H EGE luminescence, 30 min; inhibition, % at 5 µM; 96,000 compounds, 21% hits;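 active means CYP2C19 inhibition above a set limit at 5 µM in the primary screen, cut at about 50% in these data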
A number is an active result; . = inactive; / = no result shown.

SMILES	CYP2C9 activ	CYP2C9 inh	sEH inhibitor	CYP2C19 act	sEH activator	CYP2C19 inh
Cc1cc(Cl)c(S(=O)(=O)NC(C(=O)O)C(C)C)cc1OCC(=O)NC1CCCCC1 (stereo not drawn)	.	.	.	.	.	.
O=C1CC(c2ccccc2)CN1S(=O)(=O)c1ccccc1 (stereo not drawn)	2.5	.	.	.	.	99
CCCCN(C(=O)NC(=O)Nc1cc(C)ccc1C)S(C)(=O)=O	.	56	.	.	.	.
Brc1cc2[nH]cnc2c2ccccc12	.	.	.	.	.	50
CC(Oc1ccc(Cl)cc1Cl)c1nc(-c2ccc(NC(=O)c3ccccn3)cc2)no1 (stereo not drawn)	/	/	.	/	.	/
O=Nc1c2nc3ccccc3n(O)c-2c2ccccc12	.	.	/	.	/	.
Cc1ccc(-c2nnc(N(C)C(=O)c3ccncc3)s2)cn1	.	85	.	.	.	.
Cc1ccc(-c2[nH]nc3c2C(c2ccc(OC(=O)N4CCOCC4)cc2)C(C#N)=C(N)O3)cc1 (stereo not drawn)	.	.	.	.	.	.
CC(OC(=O)c1cccnc1SCc1cc(=O)n2ccccc2n1)c1ccccn1 (stereo not drawn)	.	60	.	.	.	.
CC(c1ccccc1)N1CC(C(=O)NC2CCCC2)CC1=O (stereo not drawn)	.	.	.	.	.	.
C=CCOc1cccc(C2/C(=C(/O)c3ccc(F)cc3)C(=O)C(=O)N2CCN2CCOCC2)c1 (stereo not drawn)	.	.	.	.	.	.
CN(c1ccccc1)C(c1ccc(F)cc1)c1nnnn1C1CCCC1 (stereo not drawn)	.	82	.	.	.	90
CCCCCNC(=O)CN(c1ccc2c(c1)OCO2)S(C)(=O)=O	.	.	.	.	.	.
C/C(CC(=O)NCc1ccco1)=N\NC(=O)Cc1ccc(Cl)cc1	.	.	.	.	.	.
O=C(c1ccco1)N1CCN(S(=O)(=O)c2cccs2)CC1	.	.	.	.	.	87.7
COc1ccc(N(CC(=O)NC2CCCCC2)S(=O)(=O)c2cccnc2)cc1	.	65	.	.	.	53
Oc1c(C(c2ccccc2)N2CCN(Cc3ccccc3)CC2)sc2ncnn12 (stereo not drawn)	.	67	.	.	.	78
COc1ccnc(Oc2ccc3ccccc3c2)c1C#N	.	.	.	.	.	.
Cc1ccc2c(c1)cc(CN(Cc1cccnc1)C(=O)NCc1ccccc1)c1nnnn12	.	65	.	.	.	90
COC(=O)c1ccc(CSc2nc3ccccc3s2)o1	.	.	.	.	.	94.7
Cc1ccccc1NC(=O)CCSc1nnnn1-c1ccccc1	/	/	.	/	.	/
Cc1ccc(F)c(NC=C2C(=O)OC(C)(C)OC2=O)c1	.	.	/	.	/	.
Cc1ccc(NC(=S)N/N=C/c2ccc(OCCC(C)C)cc2)c(C)c1	.	64.7	.	.	.	.
CCOc1ccc(N(CC(=O)NCC(C)C)S(C)(=O)=O)cc1	.	.	/	.	/	60.0
CCCNC(=O)COc1ccc(S(=O)(=O)Nc2ccc(C)cc2)cc1	.	52	.	.	.	69
SMILES	CYP2C9 activ	CYP2C9 inh	sEH inhibitor	CYP2C19 act	sEH activator	CYP2C19 inh
Cc1ccc(NC(=S)C2=C(O)c3ccccc3N(C)S2(=O)=O)cc1	.	100.0	.	.	.	.
CCCCC(=O)N/N=C/c1ccc(Sc2cccc3cccnc23)o1	.	57	.	.	.	.
CCOCCCNC(=O)c1ccccc1Br	.	.	.	.	.	.
CCOc1ccc(NC(=O)CSc2nc(C)cc(C)n2)cc1	/	/	.	/	.	/
O=C(CNC(=O)c1ccco1)Nc1cc(Cl)ccc1N1CCOCC1	.	73.2	.	.	.	.
COc1ccc(S(=O)(=O)N2CCCCC2)cc1C(C)C	.	.	.	.	.	.
O=C(CCC1COc2ccccc2O1)Nc1cccnc1 (stereo not drawn)	.	.	.	.	.	81.2
Cc1ccc(CNC(=O)CS(=O)(=O)CC(=O)O)cc1	.	.	.	.	.	.
CCOc1ccccc1C(=O)Nc1ccc(S(=O)(=O)N2CCOCC2)cc1	3.3	.	.	.	.	54.3
CCOc1ccc(-c2nnc(SCC(=O)N(CC)CC)n2N)cc1	2.1	.	/	.	/	.
COc1ccccc1Nc1nc(N)nc(CN2CCC(Cc3ccccc3)CC2)n1	.	72	.	.	.	50
COCCn1c(-c2ccc(OC)cc2)cnc1SCC(=O)Nc1cccc2ccccc12	.	72	.	.	.	67
CSc1nsc(SCC(=O)N2CCCc3ccccc32)n1	.	80	.	.	.	99
CC(=O)c1cc(C(c2csc(C(C)=O)c2)c2csc(C(C)=O)c2)cs1	/	/	.	/	.	/
O=C(CCCSc1nnnn1-c1ccccc1)c1ccc(F)cc1	.	.	.	.	.	59
CCOC(=O)C(O)(CC(=O)c1ccc(OC)cc1)C(F)(F)F (stereo not drawn)	/	/	.	/	.	/
COc1cccc(NS(=O)(=O)c2cc(C)ccc2OC)c1	.	52	.	.	.	69
CCOC(=O)C1CCCN(C(=O)c2cccs2)C1 (stereo not drawn)	.	.	.	.	.	.
COc1cccc(NC(=O)N(Cc2cc3cc(C)cc(C)c3[nH]c2=O)CC2COCCO2)c1 (stereo not drawn)	.	57	.	.	.	.
Nn1cc(-c2ccccc2)nc1SCC(=O)N1CCN(S(=O)(=O)c2ccccc2)CC1	.	.	.	.	.	.
CC1Cc2nc(SCC(=O)N3CCCC3)n(C)c(=O)c2S1 (stereo not drawn)	.	.	/	.	/	.
COc1ccc(OC)c(S(=O)(=O)Nc2cc(Cl)cc(Cl)c2)c1	/	/	.	/	.	/
Cc1cc(C)cc(Nc2ncc3c(n2)CCCC3=O)c1	.	.	.	.	.	.
N#Cc1nc(Cc2cccc3ccccc23)oc1NCc1ccc(F)cc1	.	90	.	.	.	52
